# Out of some 420,000 compounds screened, about 50,000 (12%) were called active. Roughly 26% stayed inconclusive and do not appear here. Shown is part of a subset that was picked to be rich in actives. Values without a mark were called inactive. Calls come from the whole dose curve; as a rule, active = well fitted inhibition curve with a large enough effect; inconclusive = small, poorly fitted or top-dose-only effect; inactive = flat fitted curve, though single readings scatter.
# Assay: qHTS for Inhibitors of human tyrosyl-DNA phosphodiesterase 1 (TDP1): qHTS in cells in presence of CPT; note: nearly all actives have a fitted effect of over 55% in size
# Settings: chicken DT40 Tdp1-/-;hTDP1 cells + 20 nM CPT, ATP luminescence, 48 h; series mostly up to 46.2 µM; activity change, negative = growth inhibition: at the top concentration
# Summary of the method: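 Chicken DT40 Tdp1-/- cells complemented with human TDP1, 400 cells/well, exposed to compounds plus 20 nM camptothecin for at least 48 h at 37 C; viability read as ATP content by CellTiter-Glo luminescence.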
# % is set by controls: 0 for no effect and ±100 for the full control effect; potency is the fitted concentration of half-maximal effect.
Structure (SMILES),Potency,"activity change, negative = growth inhibition"
CCOc1ccc2[nH]c(=S)sc2c1,18.4 µM (active),
O=C(Nc1ccc(F)cc1)c1cc2c(s1)CCCC2,,-27.3%
CCOc1ccc2nc(N(CCN(C)C)C(=O)c3ccc4ccccc4c3)sc2c1,,-27.2%
COc1ccc(S(=O)(=O)N2CCN(c3ncnc4c(-c5ccccc5)nsc34)CC2)cc1,16.4 µM (active),
O=c1cc(CO)oc(CN2CCC(Cc3ccccc3)CC2)c1O,,-6.74%
Cc1ccc(C(=O)Nc2ccn(C)n2)cc1,,6.62%
COc1ccc(/C=C(/NC(=O)c2ccco2)C(=O)Nc2ccc(C(C)=O)cc2)cc1,,6.29%
CC(=O)Nc1cccc(C(=O)OCN2C(=O)c3ccccc3C2=O)c1,,0.81%
O=C(CCNS(=O)(=O)c1ccccc1C(F)(F)F)Nc1ccncc1,,-23.4%
Cc1cc(OCCN2CCCC2)cc(C(C)C)c1,,-26.9%
CCCCNC(=O)c1ccc2c(c1)NC(=O)C(C(C)C)N2 (stereo not given),,-22%
CCOc1ccc(C(=O)NC(=S)Nc2ccc(N3CCOCC3)c(Cl)c2)cc1[N+](=O)[O-],0.146 µM (active),
Cc1ccc2[nH]c(C(=O)O)c(NC(=O)c3ccccc3[N+](=O)[O-])c2c1,,9.57%
O=C(O)CN1c2cccc3cccc(c23)S1(=O)=O,,8.65%
Nn1cnnc1N/N=C/c1cc([N+](=O)[O-])c(Cl)cc1Cl,,1.95%
COc1cc(OC)cc(C(=O)NNC(=O)CCOc2ccccc2OC)c1,,12.8%
O=S(=O)(c1ccc(F)cc1)n1ccc(-c2cnc(-c3ccccc3)s2)n1,,-7.25%
CC(C)NC(=O)c1ccccc1S(=O)c1ccccc1C#N (stereo not given),,-8.19%
CCc1ccc(NC(=O)COC(=O)c2cccs2)cc1,,1.08%
OCC(O)C1OCOC(C(O)CO)C1O (stereo not given),,0.303%

Structure (SMILES),Potency,"activity change, negative = growth inhibition"
COC(=O)Nc1ccc(S(=O)(=O)Nc2cc(OC)nc(OC)n2)cc1,,3.17%
CC(C)N(C(=O)CSc1nnc(NC2CC2)s1)c1ccccc1,,-8.77%
Nn1c(SCC(=O)Nc2ccc3c(c2)CCC3)nnc1C1CC1,,4.68%
CCN(CC)c1ccc(/C=N/NC(=O)CNC(=O)c2cccs2)cc1,,2.32%
COc1cc(C(=O)N2CCOC23CCN(Cc2ccccc2)CC3)cc(OC)c1OC,,-4.78%
CC1(C)Cc2c(sc3nc4n(c(=N)c23)CCCCC4)CO1,,-7.87%
CNc1ncnc2ccc(-c3cccc(NS(C)(=O)=O)c3)cc12,11.6 µM (active),
O=C(NCCc1ccccc1)c1ccc(OCCOc2ccccc2)cc1,,0.389%
Cc1cc(=O)oc2c3c(cc(OCC(=O)N[C@H](C(=O)O)c4ccccc4)c12)OC(C)(C)CC3,,1.09%
COc1ccc(CC(NC(C)=O)C(=O)NC2CCN(C(=O)c3ccc(Cl)cc3)CC2)cc1 (stereo not given),,8.85%
COc1ccc(CNS(=O)(=O)c2cc3c4c(c2)CCN4C(=O)CC3)cc1,,-20%
Cc1ccc(N2C(=O)CC(Nc3cccc4ccccc34)C2=O)cc1 (stereo not given),,6.75%
CCOc1ccc(CCNC(=O)CSc2cc(=O)n(C)c3ccc(Cl)cc23)cc1OCC,18.4 µM (active),
Oc1ccc(CNc2ccccc2O)cc1,25.9 µM (active),
CCn1c(/C=C/Nc2ccccc2)[n+](CC)c2ccc(C(=O)OCC(F)(F)F)cc21,25.9 µM (active),
Cc1cccc(C)c1NC(=O)CNC(=O)C1CCCC1,,-0.199%
Cc1nn(C)cc1S(=O)(=O)N1CCN(c2ccc(F)cc2)CC1,inactive,
CCn1c(SCc2ccccc2)nc2cc(OC)c(OC)cc2c1=O,,-16%
N[C@H]1CN(c2c(F)cc3c(=O)c(C(=O)O)cn(C4C[C@H]4F)c3c2Cl)CC12CC2 (stereo not given in full),,-5.28%
CC(=O)Nc1ccc(N2CCOCC2)c(C(=O)Nc2cccc(C)c2)c1,13 µM (active),

Structure (SMILES),Potency,"activity change, negative = growth inhibition"
N/C(=N\OC(=O)/C=C/c1ccccc1)c1ccc(Br)cc1,,9.3%
CC(=O)Oc1cccc(C(=O)Nc2ccccc2NC(=O)c2cccc(OC(C)=O)c2)c1,,-13.8%
Cc1ccc(OCC(=O)OCc2cc(=O)n3nc(C4CC4)sc3n2)cc1,,-14.9%
CNC(=S)NNC(=O)c1oc2nc(-c3ccccc3)cc(-c3ccco3)c2c1N,,-5.83%
CCC1S/C(=N/N=C/c2ccco2)NC1=O (stereo not given),,6.02%
Nc1nc(Sc2ncccc2[N+](=O)[O-])n[nH]1,,-12%
CCc1ccccc1NC(=O)CN(C)S(=O)(=O)c1ccc2c(c1)c(=O)n(C)c(=O)n2C,,-12.8%
CCn1cc(C(=O)N2CCN(c3cc(Cl)ccc3C)CC2)c(=O)c2cc(S(=O)(=O)N3CCCC3)ccc21,23.1 µM (active),
Cc1c(Cl)c([N+](=O)[O-])nn1CC(=O)NCCCN1CCOCC1,,24.4%
COc1cc(-c2cc3n(C)c(C)c(CCC(=O)Nc4ccc(F)cc4)c(=O)n3n2)cc(OC)c1OC,,-2.72%
COc1ccc(C(=O)N(C)CC(O)c2ccccc2)cc1OC1CCN(C(C)=O)CC1 (stereo not given),,-3.18%
Cc1sc(NC(=O)C2=COCCO2)c(C#N)c1C,,-13.9%
O=C(NCc1ccco1)c1ccc(NS(=O)(=O)c2cccc([N+](=O)[O-])c2)cc1,,-13.8%
O=C(COc1ccc(NC(=O)c2ccccc2[N+](=O)[O-])cc1)c1ccc(F)cc1,inactive,
CC1=CC(C)(C)NC(=S)N1NC(=O)c1ccccc1Cl,,7.93%
CC(C)N(C(=O)[C@H]1C[C@H](CC(=O)NC(C)(C)C)C(=O)N2CCc3c([nH]c4ccc(Cl)cc34)[C@]12C)C(C)C,7.31 µM (active),
COc1ccccc1-c1cnn2c(N3CCOCC3)cc(C)nc12,,10.4%
COc1ccc(-n2c(CNC(=O)c3cc(C(F)(F)F)ccc3Cl)nnc2SC)cc1,,21.6%
CN(Cc1ccc(F)cc1)C(=O)CN1C(=O)c2ccccc2S1(=O)=O,,6.12%
O=C1c2ccccc2C2=Nc3ccccc3SC(c3ccccc3F)C12 (stereo not given),14.6 µM (active),

# Source: PubChem BioAssay AID686979 (National Center for Advancing Translational Sciences (NCATS), 2013)
